Test results from PubChem BioAssay (Tox21).
Records with an inconclusive call do not appear. The source made the active and inactive calls. Unless noted, calls follow the shape of the dose curve; as a rule, active = well fitted curve in the direction sought with a large enough effect in the repeat runs; inconclusive = weak or mixed curves; inactive = no such curve, though single readings can be large; an effect the other way counts as inactive or inconclusive.

Assays:
[1] = qHTS assay to identify small molecule agonists of the vitamin D receptor (VDR) signaling pathway - cell viability counter screen (AID 743224); also: series mostly up to about 63 µM; % is scaled to controls: 0 for no effect and ±100 for the full control effect; nearly all actives have a fitted effect of over 50% in size
How it was run: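 Luminescence from CellTiter-Glo, read after 30 min at room temperature, reports viability of VDR-bla cells treated with compounds for 16 h at 37C in the wells used for the beta-lactamase FRET read.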

[2] = qHTS assay to identify small molecule agonists of the NFkB signaling pathway (AID 1159509; active = well fitted curve in the direction sought with a large enough effect in the signal ratio in the repeat runs, not every such curve was filed as active; the % refers to the signal ratio; also: series mostly up to about 61 µM; % is scaled to controls: 0 for no effect and ±100 for the full control effect)
How it was run: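 NFkB-bla ME-180 cells carry a beta-lactamase reporter under an NF-kB response element. They were plated overnight, then exposed to compounds for 5 h at 37 C. Read-out is LiveBLAzer FRET after 1.5 hr at room temperature (405 nm excitation; 460/530 nm emission).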

[3] = qHTS assay to identify small molecule agonists of the NFkB signaling pathway - cell viability counter screen (AID 1159515; calls by dose curve; also: series mostly up to about 61 µM; % is scaled to controls: 0 for no effect and ±100 for the full control effect; nearly all actives have a fitted effect of over 55% in size)
How it was run: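 Luminescence from CellTiter-Glo (30 min, room temperature) gives viability, measured in the same wells as the beta-lactamase reporter read. Cells were NFkB-bla ME-180, 2,000 per well, treated 5 hr with compounds.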

[4] = qHTS assay to identify small molecule agonists of the endoplasmic reticulum stress response signaling pathway (AID 1159516; active = well fitted activation curve with a large enough effect in the signal ratio in the repeat runs, not every such curve was filed as active; the % refers to the signal ratio; also: % is scaled to controls: 0 for no effect and ±100 for the full control effect)
How it was run: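 Read-out is beta-lactamase cleavage of a FRET substrate (405 nm excitation; 460 and 530 nm emissions) in ESRE-bla HeLa cells after a 5 hr compound exposure at 37 C. Substrate incubation ran 2 hr at room temperature.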

[5] = qHTS assay to identify small molecule agonists of the endoplasmic reticulum stress response signaling pathway - cell viability counter screen (AID 1159517; calls by dose curve;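 also: HeLa cells carrying an ER stress response element beta-lactamase reporter; series mostly up to about 61 µM; % is scaled to controls: 0 for no effect and ±100 for the full control effect; nearly all actives have a fitted effect of over 50% in size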)
How it was run: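 ESRE-bla HeLa cells, 1,500 per well, seeded overnight then treated with compounds for 5 hr at 37 C. After the beta-lactamase read, viability in the same wells is measured by CellTiter-Glo luminescence after 30 min at room temperature.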

[6] = qHTS assay to identify small molecule antagonists of the retinoid-related orphan receptor gamma (ROR-gamma) signaling pathway - cell viability counter screen (AID 1159520); also: % is scaled to controls: 0 for no effect and ±100 for the full control effect; nearly all actives have a fitted effect of over 50% in size
How it was run: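 Tet-on ROR gamma CHO cells were given compounds for 2 hr, then doxycycline hyclate at 1 uM final, and incubated 16 hr at 37 C. Viability was measured as ATP content by CellTiter-Glo luminescence.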

[7] = target: Nuclear receptor ROR-gamma (Homo sapiens) (UniProt P51449); assay: qHTS assay to identify small molecule antagonists of the retinoid-related orphan receptor gamma (ROR-gamma) signaling pathway (AID 1159521;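 also: CHO cells with doxycycline inducible ROR-gamma driving an RORE luciferase reporter; top concentration of the series differs between compounds; % is scaled to controls: 0 for no effect and ±100 for the full control effect; nearly all actives have a fitted effect of over 50% in size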)
How it was run: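 Decreased RORE-driven luciferase luminescence indicates antagonism. Tet-on RORγ CHO cells received compound, then 1 uM final doxycycline 2 h later; signal read after 16 h incubation.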

[8] = qHTS assay to identify small molecule agonists of the AP-1 signaling pathway - cell viability counter screen (AID 1159525; calls by dose curve; also: nearly all actives have a fitted effect of over 55% in size)
How it was run: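 AP-1-bla ME-180 cells in Opti-MEM with 0.5% dialyzed FBS, compound exposure 5 h at 37 C in 15-point titration. Viability read in the same wells as ATP content by CellTiter-Glo luminescence, normalised to tetra-n-octylammonium bromide and DMSO controls.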

[9] = qHTS assay to identify small molecule agonists of the AP-1 signaling pathway (AID 1159526; calls by dose curve; also: % is scaled to controls: 0 for no effect and ±100 for the full control effect)
[10] = target: Retinoic acid receptor RXR-alpha (Homo sapiens) (UniProt P19793); assay: qHTS assay to identify small molecule agonists of the RXR signaling pathway (AID 1159527; calls by dose curve; also: % is scaled to controls: 0 for no effect and ±100 for the full control effect; nearly all actives have a fitted effect of over 35% in size)
How it was run: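 16 hr incubation of compound-treated RXR-alpha-UAS-bla HEK 293T cells (2% charcoal-stripped FBS, 37 C) preceded a 2 hr room-temperature LiveBLAzer FRET substrate step and blue/green fluorescence measurement.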

[11] = qHTS assay to identify small molecule agonists of the RXR signaling pathway - cell viability counter screen (AID 1159529)
How it was run: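 In this parallel viability measure, GeneBLAzer RXR-alpha HEK 293T cells (2% charcoal-stripped FBS) were given a 5 hr preincubation, treated with compounds 16 hr at 37 C, and read by CellTiter-Glo luminescence.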

[12] = qHTS assay to identify small molecule antagonists of the retinoid acid receptor (RAR) signaling pathway - cell viability counter screen (AID 1159551); also: % is scaled to controls: 0 for no effect and ±100 for the full control effect; nearly all actives have a fitted effect of over 35% in size
How it was run: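 Luminescent ATP quantitation (CellTiter-Glo) gave cell viability in C3RL4 cells exposed to test chemicals for 6 h at 37 C alongside 1 uM final retinol.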

[13] = qHTS assay to identify small molecule antagonists of the retinoic acid receptor (RAR) signaling pathway (AID 1159552)
How it was run: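 C3RL4 RARE-luc cells, overnight plating; retinol 1 uM final added right after compound; 6 hr 37 C; luciferase read at 30 min RT.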

[14] = qHTS assay to identify small molecule agonists of the retinoic acid receptor (RAR) signaling pathway (AID 1159553); also: % is scaled to controls: 0 for no effect and ±100 for the full control effect
How it was run: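 Luminescence from a RARE-driven luciferase reporter in C3RL4 cells served as the read-out, measured after 30 min with detection reagent at room temperature. Compounds in DMSO were applied for 6 hr at 37 C following overnight seeding.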

[15] = qHTS assay to identify small molecule antagonists of the estrogen related receptor (ERR) signaling pathway - cell viability counter screen (AID 1224818)
How it was run: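 Multiplexed counter screen to separate cytotoxic compounds from true ERR modulators. ERR cells received DMSO-dissolved compounds after a 6 h pre-incubation, were exposed 17.5 h at 37 C, then assayed with CellTiter-Fluor fluorescence.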

[16] = qHTS assay to identify small molecule antagonists of the estrogen related receptor (ERR) signaling pathway (AID 1224819)
How it was run: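 Seed ERR cells 2,000/well; rest 6 h at 37 C/5% CO2; pin compounds in DMSO; incubate 18 h at 37 C; add One-Glo; wait 30 min at room temperature; measure luminescence.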

[17] = qHTS assay to identify small molecule agonists of the estrogen related receptor (ERR) signaling pathway (AID 1224820); also: % is scaled to controls: 0 for no effect and ±100 for the full control effect
How it was run: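 ERR reporter cell line (from NTP), 2,000 cells/well, incubated 6 h before compound addition, then 18 h at 37 C. Luminescence measured 30 min after One-Glo reagent at room temperature.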

[18] = system: estrogen-related receptor alpha (ERRalpha) with PGC-1alpha coactivator, human; assay: qHTS assay to identify small molecule antagonists of the estrogen related receptor signaling pathway with the pleiotropic PPARgamma coactivator (PGC) (AID 1224821; calls by dose curve)
How it was run: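 PGC/ERR reporter cell line, plated 6 h before compound addition, then exposed 18 h at 37 °C. Luciferase activity read by luminescence 30 min after One-Glo addition; decrease indicates antagonism.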

[19] = qHTS assay to identify small molecule antagonists of the estrogen related receptor signaling pathway with the pleiotropic PPARgamma coactivator (PGC) cell viability counter screen (AID 1224822)
How it was run: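 Cells: PGC/ERR, 2,000/well, 1536-well format. Pre-incubation 6 h, 37 C/5% CO2. Compound exposure 17.5 h, 37 C. Detection: CellTiter-Fluor, 30 min, fluorescence.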

[20] = qHTS assay to identify small molecule antagonists of the vitamin D receptor (VDR) signaling pathway - cell viability counter screen (AID 743225)
How it was run: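 Parallel cytotoxicity test: VDR-UAS-bla HEK 293T, 3 nM (final) 1-alpha,25-dihydroxyvitamin D3 with test compound, 16 h, 37C. Endpoint is CellTiter-Glo luminescence in the same wells.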

Retinoic acid receptor RXR-alpha (Homo sapiens), sequence (P19793 whole entry, looked up): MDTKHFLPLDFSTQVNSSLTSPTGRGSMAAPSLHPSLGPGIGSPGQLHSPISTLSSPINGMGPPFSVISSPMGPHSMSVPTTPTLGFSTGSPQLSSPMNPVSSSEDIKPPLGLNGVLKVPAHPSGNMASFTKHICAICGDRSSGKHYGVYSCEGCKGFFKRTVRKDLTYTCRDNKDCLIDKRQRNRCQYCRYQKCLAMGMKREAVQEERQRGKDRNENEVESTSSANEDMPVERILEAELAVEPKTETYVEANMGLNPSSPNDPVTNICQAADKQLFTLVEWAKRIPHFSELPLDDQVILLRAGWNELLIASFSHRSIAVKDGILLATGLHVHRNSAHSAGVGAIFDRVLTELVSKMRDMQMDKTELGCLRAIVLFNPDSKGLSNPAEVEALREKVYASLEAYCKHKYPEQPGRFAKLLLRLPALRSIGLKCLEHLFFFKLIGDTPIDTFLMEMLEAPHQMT

O=S(O)CO
inactive: Potency [1] | outcome [2] | outcome [3] | outcome [4] | outcome [5] | outcome [6] | Potency [7] | Potency [8] | outcome [9] | Potency [10] | Potency [11] | outcome [12] | Potency [13] | Potency [14]

Brc1c(NC2=NCCN2)ccc2nccnc12
inactive: Potency [1] | outcome [2] | outcome [3] | outcome [4] | outcome [5] | outcome [6] | Potency [7] | Potency [8] | outcome [9] | Potency [10] | Potency [11] | outcome [12] | Potency [13] | Potency [14] | outcome [15] | outcome [16] | outcome [17] | outcome [18] | outcome [19]

Cc1cccn2c(=O)c(-c3nnn[nH]3)cnc12
inactive: Potency [1] | outcome [2] | outcome [3] | outcome [4] | outcome [5] | activity, negative = cytotoxicity [6] 0.0857% [at 19 µM] | Potency [7] | viability change, negative = cytotoxic [8] -0.287% [at 15.8 µM] | outcome [9] | Potency [10] | Potency [11] | activity change, negative = cytotoxicity [12] 2.52% [at 19 µM] | activity, negative = inhibition [13] 1.95% [at 19 µM] | Potency [14]

Cc1ccc(C#N)cc1
inactive: Potency [1] | Potency [20] | outcome [2] | outcome [3] | outcome [4] | outcome [5] | outcome [6] | Potency [7] | Potency [8] | outcome [9] | Potency [10] | Potency [11] | outcome [12] | Potency [13] | Potency [14]

CCOC(=O)Nc1ccc(NCc2ccc(F)cc2)nc1N
inactive: Potency [1] | Potency [20] | outcome [2] | outcome [3] | outcome [4] | outcome [5] | outcome [6] | Potency [7] | Potency [8] | outcome [9] | Potency [10] | Potency [11] | outcome [12] | Potency [13] | Potency [14] | outcome [15] | outcome [17] | outcome [18] | outcome [19]

CCOC(=O)C(=O)OCC
inactive: Potency [1] | outcome [2] | outcome [3] | outcome [4] | outcome [5] | outcome [6] | Potency [7] | Potency [8] | outcome [9] | Potency [10] | Potency [11] | outcome [12] | Potency [13] | Potency [14]

CC(C)(C)c1nnc(NS(=O)(=O)c2ccccc2)s1
inactive: Potency [1] | Potency [20] | outcome [2] | outcome [3] | outcome [4] | outcome [5] | outcome [6] | Potency [7] | Potency [8] | outcome [9] | Potency [10] | Potency [11] | outcome [12] | Potency [13] | Potency [14]

COc1c(N2C[C@@H]3CCCN[C@@H]3C2)c(F)cc2c(=O)c(C(=O)O)cn(C3CC3)c12
inactive: outcome [2] | outcome [3] | outcome [4] | outcome [5] | outcome [6] | Potency [7] | Potency [8] | outcome [9] | Potency [10] | Potency [11] | outcome [12] | Potency [13] | Potency [14]

CN1CCC(=C2c3ccccc3CC(=O)c3sccc32)CC1
inactive: Potency [1] | outcome [2] | outcome [3] | outcome [4] | outcome [5] | outcome [6] | Potency [7] | Potency [8] | outcome [9] | Potency [10] | Potency [11] | outcome [12] | Potency [13] | Potency [14] | outcome [15] | outcome [19]

O=C1CCCC(=O)C1
inactive: Potency [1] | outcome [2] | outcome [3] | outcome [4] | outcome [5] | outcome [6] | Potency [7] | Potency [8] | outcome [9] | Potency [10] | Potency [11] | outcome [12] | Potency [13] | Potency [14]

O=C(O)CN(CCOCCOCCN(CC(=O)O)CC(=O)O)CC(=O)O
inactive: activity change, negative = cytotoxicity [1] 7.18% [at 0.55 µM] | viability change, negative = cytotoxic [20] 0.79% [at 0.628 µM] | activation [2] -0.0067% [at 0.628 µM] | activity, negative = cytotoxic [3] 7.66% [at 0.628 µM] | activation [4] 0.191% [at 0.628 µM] | activity change, negative = cytotoxicity [5] 11.3% [at 0.628 µM] | activity, negative = cytotoxicity [6] 0.0573% [at 0.349 µM] | activity change, negative = inhibition [7] 4.15% [at 0.35 µM] | viability change, negative = cytotoxic [8] -1.21% [at 0.29 µM] | activation [9] -6.2% [at 0.29 µM] | activation [10] 10% [at 0.29 µM] | activity change, negative = cytotoxicity [11] -0.722% [at 0.29 µM] | activity change, negative = cytotoxicity [12] 0.187% [at 0.349 µM] | activity, negative = inhibition [13] 12.3% [at 0.349 µM] | activation [14] 2.01% [at 0.756 µM] | outcome [15] | outcome [16] | outcome [17] | outcome [18] | outcome [19]

CCc1ccc(O)c(OC)c1
inactive: Potency [1] | Potency [20] | outcome [2] | outcome [3] | outcome [4] | outcome [5] | outcome [6] | Potency [7] | Potency [8] | outcome [9] | Potency [10] | Potency [11] | outcome [12] | Potency [13] | Potency [14]

COc1ccc2c(c1)c(CC(=O)OCC(=O)O)c(C)n2C(=O)c1ccc(Cl)cc1
inactive: Potency [1] | Potency [20] | outcome [2] | outcome [3] | outcome [4] | outcome [5] | outcome [6] | Potency [7] | Potency [8] | outcome [9] | Potency [10] | Potency [11] | outcome [12] | Potency [13] | Potency [14]

C=CCS(=O)(=O)O
inactive: Potency [1] | outcome [2] | outcome [3] | outcome [4] | outcome [5] | outcome [6] | Potency [7] | Potency [8] | outcome [9] | Potency [10] | Potency [11] | outcome [12] | Potency [13] | Potency [14]

CCN(Cc1ccncc1)C(=O)C(CO)c1ccccc1 (configuration not stated)
inactive: Potency [1] | Potency [20] | outcome [2] | outcome [3] | outcome [4] | outcome [5] | outcome [6] | Potency [7] | Potency [8] | outcome [9] | Potency [10] | Potency [11] | outcome [12] | Potency [13] | Potency [14] | outcome [15] | outcome [19]

Cc1ccc(Cl)cc1Cl
inactive: Potency [1] | outcome [2] | outcome [3] | outcome [4] | outcome [5] | outcome [6] | Potency [7] | Potency [8] | outcome [9] | Potency [10] | Potency [11] | outcome [12] | Potency [13] | Potency [14]

Nc1ccccc1S(=O)(=O)O
inactive: Potency [1] | outcome [2] | outcome [3] | outcome [4] | outcome [5] | outcome [6] | Potency [7] | Potency [8] | outcome [9] | Potency [10] | Potency [11] | outcome [12] | Potency [13] | Potency [14]
